# Source: PubChem BioAssay (National Center for Advancing Translational Sciences (NCATS))
# LDHA block – qHTS assay for inhibitors of human lactate dehydrogenase; L-lactate dehydrogenase A chain (Homo sapiens), P00338; purified LDHA, NADH/diaphorase-resazurin fluorescence; stronger effect = lower value; activity change, % (values are at about 110 or 230 µM); 0.15% of 480,000 active; in the data active = activity change below about -30%; inconclusive = mostly about -25% to -30%;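 also: plate controls were DMSO wells for no effect and wells without enzyme for full effect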
#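 Resorufin fluorescence (ex540/em590), read at 0 and 20 min after diaphorase/resazurin addition, reports the NADH left after a 5 min room-temperature reaction of 2 nM human LDH5 with 0.06 mM NADH and 0.2 mM pyruvate.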
# DT40 TDP1 CPT – qHTS for Inhibitors of human tyrosyl-DNA phosphodiesterase 1 (TDP1): qHTS in cells in presence of CPT | 12% of 420,000 active | Potency, µM (highest dose often 46.2 µM), inactives show top-dose activity change, negative = growth inhibition, most hits filed as inhibitors | chicken DT40 Tdp1-/-;hTDP1 cells + 20 nM CPT, ATP luminescence, 48 h; also: potency is read from the fitted curve at half-maximal effect; nearly all actives have a fitted effect of over 55% in size
#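 Chicken DT40 Tdp1-/- cells stably complemented with human TDP1 were seeded at 400 cells/well in medium containing 20 nM camptothecin, exposed to pin-transferred compounds, and grown at 37 °C for at least 48 hr. Viability was read as ATP luminescence.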
# VP16 counter – VP16 counterscreen qHTS for inhibitors of ROR gamma transcriptional activity | Drosophila S2 Gal4-VP16 UAS-luciferase, luminescence, 20 h | Potency, µM (titrated, usually from 53.6 µM), for the others: top-dose activity, negative = inhibition, actives largely listed as inhibitors | 3.5% of 310,000 active | AID 2546, 2010;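 also: Gal4-VP16 expression switched on by copper sulfate through the metallothionein promoter; potency is read from the fitted curve at half-maximal effect; nearly all actives have a fitted effect of over 50% in size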
# RORg inh – qHTS for inhibitors of ROR gamma transcriptional activity; 5.4% of 310,000 active; Drosophila S2 Gal4-RORgamma UAS-luciferase reporter, 20 h; Potency, µM (highest dose often 53.6 µM), for the others: at the highest dose activity change, negative = inhibition, actives largely listed as inhibitors; Nuclear receptor ROR-gamma (Mus musculus), P51450; also: potency is read from the fitted curve at half-maximal effect; nearly all actives have a fitted effect of over 60% in size
# Target sequence (P51450 whole entry, looked up, the tested form may be a part): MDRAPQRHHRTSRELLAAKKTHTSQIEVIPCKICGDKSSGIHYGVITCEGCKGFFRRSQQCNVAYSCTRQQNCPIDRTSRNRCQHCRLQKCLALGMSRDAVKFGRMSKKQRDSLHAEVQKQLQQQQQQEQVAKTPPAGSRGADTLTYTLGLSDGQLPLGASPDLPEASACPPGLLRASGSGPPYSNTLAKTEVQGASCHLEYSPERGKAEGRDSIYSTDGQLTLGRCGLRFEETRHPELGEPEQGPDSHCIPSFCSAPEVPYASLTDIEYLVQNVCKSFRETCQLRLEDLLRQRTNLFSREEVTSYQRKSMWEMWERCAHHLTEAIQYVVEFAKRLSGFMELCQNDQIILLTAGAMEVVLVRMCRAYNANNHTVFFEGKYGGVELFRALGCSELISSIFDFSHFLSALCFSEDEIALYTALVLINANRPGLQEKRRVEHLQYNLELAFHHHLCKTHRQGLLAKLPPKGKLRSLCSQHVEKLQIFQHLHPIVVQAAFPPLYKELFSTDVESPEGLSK
#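 Schneider cells (Drosophila), stable Gal4 DBD–ROR gamma + UAS-luc; 1 hr cmpd preincubation; Cu2+ induction 700 uM final; 20 hr ambient; luminescence.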
# DT40 TDP1 no CPT – qHTS for Inhibitors of human tyrosyl-DNA phosphodiesterase 1 (TDP1): qHTS in cells in absence of CPT | DT40 Tdp1-/- hTDP1 cells, no CPT, ATP luminescence, 48 h | 15% of 420,000 active | AID 686978, 2013 | Potency, µM (doses to about 46.2 µM), without a hit: at the top dose activity change, negative = growth inhibition, usual class: inhibitors; also: potency is read from the fitted curve at half-maximal effect; nearly all actives have a fitted effect of over 55% in size
#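 Luminescent ATP content (CellTiter-Glo) served as the growth readout. Knockout chicken DT40 cells expressing human TDP1 were exposed to compounds without camptothecin for a minimum 48 hr at 37 °C.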
# IL1B secr inh – qHTS for Inhibitors of Inflammasome Signaling: IL-1-beta AlphaLISA Primary Screen | THP-1 LPS/ATP IL-1B secretion, AlphaLISA, 16 h; stronger effect = lower value | 4.7% of 360,000 active | AID 743279, 2014 | activity change, % at 57.5 µM; in the data active = activity change below about -50%; inconclusive = mostly about -30% to -49%
#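 THP-1 cells pretreated 1 hr with compounds (up to 57.5 uM final), then stimulated with LPS (250 ng/mL final) plus ATP (1.25 mM final); secreted IL-1B measured by AlphaLISA after 16 hr, decreased signal indicating inhibition.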
# * = called active by the depositor; i = inactive; ? = inconclusive; . = not tested or not shown; [ ] = remark or other dose. Rows were chosen to be rich in hits. Some 18% of all compounds tested hit in one or more screens of this group. Unless noted, calls follow the shape of the dose curve; as a rule, active = well fitted curve in the direction sought with a large enough effect; inconclusive = small, poorly fitted or top-dose-only effect, or another doubt; inactive = no such curve, though single readings can be large; an effect the other way counts as inactive or inconclusive. Unless noted, % is scaled to controls: 0 for no effect and ±100 for the full control effect.
SMILES,LDHA block,DT40 TDP1 CPT,VP16 counter,RORg inh,DT40 TDP1 no CPT,IL1B secr inh
COc1ccc(OCc2cc(C(=O)NCCN3CCCc4ccccc43)no2)c(Cl)c1,5,15µM*,6%,?,18µM*,-3
O=C(Nc1ccc(-c2nc3ncccc3o2)cc1)c1ccc([N+](=O)[O-])o1,-1,8.2µM*,?,-38%,3.7µM*,-80*
COc1ccc(Cn2nnc(C(=O)Nc3cc(OC)ccc3OC)c2N)cc1,9,18µM*,.,.,?,.
COCCNc1nc2cc(-c3ccccc3OC)sc2c(=O)n1C,0,18µM*,.,.,13µM*,41
COc1ccccc1N(Cc1ccccc1)S(=O)(=O)c1cccc(C(=O)NC2CC(C)(C)NC(C)(C)C2)c1,-2,18µM*,.,.,18µM*,?
COc1cccc(/C=C/c2nc(C#N)c(N(C)Cc3ccccc3)o2)c1,-1,?,.,.,23µM*,.
Cc1ccc(C)c(OCC(O)CN2CCc3ccccc3C2)c1C (stereo unspecified),0,6.5µM*,2%,9%,3.7µM*,0
CCc1c(C)nc2ncnn2c1N1CCCC(C(=O)NCc2cccs2)C1 (stereo unspecified),-10,?,?,-23%,13µM*,36
C=CCOc1cccc(CNCCCN2CCOCC2)c1,-2,34%,-3%,-8%,-20%,-2
Cc1cc(OCCn2cc(C(=O)c3cccs3)c3ccccc32)ccc1Cl,-8,16µM*,.,.,16µM*,.
COC(=O)c1ccc(C)c(NC(=O)c2cc(-c3cc(C)sc3C)nc3onc(C)c23)c1,0,.,.,.,.,.
C/C=C/C=C/C(=O)NCc1ccc(OC)cc1,8,.,.,.,.,.
OC(CC1CC12c1ccccc1-c1ncccc12)(c1ccccc1)c1ccccc1 (stereo unspecified),4,?,18%,?,16µM*,?
CCc1ccc2nc3nc(C)cc(C)c3c(N)c2c1,3,?,-27%,-23%,11µM*,-104*
O=C(CCc1ccccc1)N[C@@H]1c2ccccc2CC[C@H]1OCc1ccccc1,-9,?,.,.,12µM*,-7
CCc1ccc2[nH]c(=O)c(CN(Cc3ccco3)C(=S)NCC3CCCO3)cc2c1 (stereo unspecified),1,?,-3%,2%,?,-115*
O=C(Nc1nccs1)c1ccc(F)c(S(=O)(=O)N2CCOCC2)c1,-4,12%,-24%,-29%,-12%,i
CN(C)c1ccc(/C=N/NC(=S)NCc2ccco2)cc1,0,?,5µM*,1.8µM*,18µM*,-19
Cc1ccc(-c2csc(-c3ccccc3N)n2)cc1,7,.,.,.,.,.
C/C=C/c1ccc(OCC(O)CNCC(c2ccc(OC)cc2)N(C)C)c(OC)c1 (stereo unspecified),-18,?,0%,-26%,?,-57*
O=C(/C=C/c1cc(O)ccc1Br)c1ccc(Cl)cc1Cl,1,.,.,.,.,.
CCOc1ccc(CCNC(=O)c2cn(CC)c3ccc(S(=O)(=O)N4CCc5ccccc5C4)cc3c2=O)cc1OCC,0,18µM*,.,.,12µM*,.
CC(=NNC(=S)SCc1ccccc1)c1ccccn1,1,0.052µM*,.,.,0.041µM*,-3
Cc1ccccc1Oc1nnc(-c2cccs2)c2ccccc12,-11,?,?,?,?,-12
O=C(Cc1ccc(S(=O)(=O)N2CCOCC2)s1)N1CCN(S(=O)(=O)c2cccc(Cl)c2)CC1,-6,16µM*,.,.,16µM*,0
SMILES,LDHA block,DT40 TDP1 CPT,VP16 counter,RORg inh,DT40 TDP1 no CPT,IL1B secr inh
O=C(CSc1ncnc2sc3c(c12)CCC3)NCC1CCCO1 (stereo unspecified),-1,-5%,-15%,13%,-2%,3
CC(CNC(=O)c1ccccc1[N+](=O)[O-])NC(=O)c1ccccc1[N+](=O)[O-] (stereo unspecified),-10,1%,.,.,-3%,17
COC[C@H]1CCCN1c1ccc2c(c1)O[C@@H](COCc1ccccc1)CN([C@H](C)c1ccccc1)S2(=O)=O,1,9.2µM*,.,.,13µM*,-9
CCOC(=O)Cc1csc(NC(=O)c2ccc(Cl)nc2)n1,5,?,-5%,-17%,23µM*,4
COCCNC(=O)CCc1c(C)nc2c(c(C)nn2-c2ccc(C)c(C)c2)c1C,-3,?,-5%,19%,16µM*,-8
O=S(=O)(NC1CCSc2c(F)cccc21)c1cccc(Cl)c1 (stereo unspecified),3,.,.,.,.,.
COc1ccccc1C(=O)N1CCN(c2nc3cc(C)c(C)cc3cc2C#N)CC1,1,18µM*,6%,31%,16µM*,-67*
CCN(C(=O)/C=C/c1cccs1)C1CCCCC1,3,.,.,.,.,.
COC(=O)c1ccc(/C=C/C(=O)c2ccc3cc(OC)ccc3c2)cc1,10,.,.,.,.,.
CC(C)(C)c1ccc(Cn2nc(C(=O)O)c3ccccc3c2=O)cc1,5,.,.,.,.,.
COc1ccc(OCC(O)CN2CCC(CN3C(=O)c4cccc5cccc(c45)C3=O)CC2)cc1 (stereo unspecified),-1,13µM*,-12%,14%,21µM*,.
COc1ccccc1NS(=O)(=O)c1cc(NC(=O)c2n[nH]c3ccccc23)ccc1Cl,7,.,.,.,.,.
Cc1c(CCNC(=O)c2ccco2)sc2nc(-c3ccc(F)cc3)nn12,-2,21µM*,.,.,23µM*,.
CCn1nc(C)c(/C=N\NC(=O)c2ccc3c(c2)OCO3)c1C,-3,0%,0%,-38%,-3%,11
COc1ccc(C(=O)Oc2ccccc2Cl)cc1,6,.,.,.,.,.
C(=C\c1ccccc1)/CN1CCN(C(c2cc3ccccc3o2)c2nnnn2-c2ccc3c(c2)OCCO3)CC1 (stereo unspecified),-5,13µM*,.,.,15µM*,-13
O=C(N/N=C/c1cn[nH]c1-c1ccc(F)cc1)c1ccncc1,-6,17%,-9%,-13%,-15%,3
COc1ccc(C(=O)Nc2ccc(-c3nc4ncccc4o3)cc2)cc1,-4,-14%,.,.,-2%,.
COc1ccc(C2(C(N)=O)CCCC2)cc1,4,.,.,.,.,.
O=C(Nc1ccc2oc(-c3ccncc3)nc2c1)c1ccc([N+](=O)[O-])o1,1,2.9µM*,-13%,-37%,5.8µM*,-91*
